In PubChem BioAssay (NCATS):
Inconclusive results are not listed. Unmarked numbers belong to inactive results. Activity calls are given as the source filed them. The call rests on the fitted dose curve; in most records, active means well fitted inhibition curve with a large enough effect; inconclusive means small, poorly fitted or top-dose-only effect; inactive means no such curve, though single readings can be large or run the other way.

Assay: Primary qHTS for small molecule stabilizers of the endoplasmic reticulum resident proteome: Secreted ER Calcium Modulated Protein (SERCaMP) assay (AID 1508630)
Details: SH-SY5Y GLuc-SERCaMP (Gaussia luciferase released on ER calcium loss) secretion, thapsigargin, luminescence; series mostly up to 38.4 µM; activity change, negative = inhibition: at the top concentration
Text: Assay Provider: Brandon K. Harvey Ph.D.
National Institute on Drug Abuse, National Institutes of Health, Baltimore, MD
Endoplasmic reticulum (ER) dysregulation is associated with human pathologies including neurodegenerative, cardiovascular, muscular, and diabetic conditions. Maintenance of ER calcium is critical for functions of the ER and its depletion can lead to loss of ER resident proteins, in a process termed exodosis. Therapeutic compounds capable of attenuating the redistribution of ER proteins under pathological conditions may slow or stop disease progression. To identify such compounds, we performed a quantitative high-throughput screen (qHTS) using the SERCaMP assay, which monitors secretion of ER resident proteins triggered by calcium depletion.
SERCaMP was initially developed as a reporter of ER calcium homeostasis using a Gaussia luciferase with a modified signal peptide and carboxy-terminus (GLuc-SERCaMP), modifications that confer secretion of the reporter in response to ER calcium depletion (Henderson et al., 2014). The assay was used to screen 9,501 compounds, including a collection of drugs approved by the FDA (US), EMA (EU), NHI (Japan), and HC (Canada) regulatory agencies (Huang et al., 2011). Since the SERCaMP reporter reflects the exodosis phenomenon (Trychta et al., 2018a), compounds identified in the screen have the potential to prevent exodosis by different mechanisms such as stabilizing ER calcium or augmenting ERS retrieval.
1. Henderson, M.J., Wires, E.S., Trychta, K.A., Richie, C.T., and Harvey, B.K. (2014). SERCaMP: a carboxy-terminal protein modification that enables monitoring of ER calcium homeostasis. Mol Biol Cell 25, 2828-2839.
2. Huang, R., Southall, N., Wang, Y., Yasgar, A., Shinn, P., Jadhav, A., Nguyen, D.T., and Austin, C.P. (2011). The NCGC pharmaceutical collection: a comprehensive resource of clinically approved drugs enabling repurposing and chemical genomics. Sci Transl Med 3, 80ps16.
3. Trychta, K.A., Back, S., Henderson, M.J., and Harvey, B.K. (2018a). KDEL Receptors Are Differentially Regulated to Maintain the ER Proteome under Calcium Deficiency. Cell Rep 25, 1829-1840 e1826.
SEQUENCE No. (1, 2, 3, etc.); […] (e.g., Cells, Incubation, Reagent, etc.); VALUE and DESCRIPTION.
1; Reagent; 5 uL; 1000 SH-SY5Y cells per wells
3; Compound; 23 nL; Control inhibitor / compound library
5; Reagent; 100 nM; Thapsigargin
7; Reagent; 1 uL; 0.5x coelenterazine
8; Detection; Luminescence; ViewLux imaging system
NOTES (numbers refer to sequence above)
1; SH-SY5Y human neuroblastoma cells stably expressing GLuc-SERCaMP (SH-SY5Y-GLuc-ASARTDL) cells were seeded in 1,536 well white tissue culture treated plates (Corning, Cat# 7464) in DMEM-high glucose-sodium pyruvate (ThermoFisher Scientific, Cat #10569) supplemented with 10% bovine growth serum (Hyclone), 10 U/ml penicillin (Gibco), 10 ug/ml streptomycin (Gibco), and 20 mM HEPES.
2; Assay plates were incubated for 5 hour at 37C in a humidified incubator containing 5% CO2.
3; qHTS libraries (23 nl, final concentrations of 1.53 uM, 7.67 uM, 38.3 uM) or controls (neutral control: DMSO, positive control: dantrolene) were added using a Kalypsis pin-tool Robotic System equipped with 1536 pinheads.
4; Cells were then incubated for 16 hours at 37C, 5% CO2.
5; Thapsigargin was added at 100 nM to deplete ER calcium stores.
6; Cells were incubated for 4 hour (37 °C, 5% CO2)
7; Gaussia luciferase in the medium was measured by adding 1 ul of 0.5x coelenterazine (final concentration 0.07x) prepared in Gaussia Luciferase Glow Assay Buffer (Pierce), without addition of the Cell Lysis Buffer Reagent.
8; Luminescence was measured using a ViewLux […] CCD imaging system (Perkin Elmer) equipped with clear filters. […] The same controls were also used for the calculation of the Z' factor, a measure of assay quality control, as previously described (Zhang et al., 1999). […]
On the % scale 0 is the no-effect control and ±100 the full control effect; potency means the concentration at half of the fitted maximal effect.

| Structure (SMILES) | activity change, negative = inhibition | Potency |
| --- | --- | --- |
| Nc1nccc(-c2ccc3noc(-c4ccc(Cl)cc4)c3c2)n1 | -6% | – |
| NC(=O)C1CCCc2c1[nH]c1ccc(Cl)cc21 (stereo not given) | -41.7% | – |
| O=c1n(CCCN2CCN(c3cccc(Cl)c3)CC2)nc2ccccn12 | – | inactive |
| CC1(C)CNc2cc(NC(=O)c3cccnc3NCc3ccncc3)ccc21 | 180% | – |
| Oc1cccc(-c2nc(N3CCOCC3)c3oc4ncccc4c3n2)c1 | 58.8% [at 76.3 µM] | – |
| CC(C)(C)OC(=O)CN(Cc1ccc(Cl)cc1)Cc1ccc([N+](=O)[O-])s1 | 65.9% | – |
| COCCNCCCn1c(C(=O)CF)c(-c2ccc(C)cc2)c2c(N)ncnc21 | 27.5% | – |
| Cc1cc(SCc2sc(-c3ccc(C(F)(F)F)cc3)nc2C)ccc1OCC(=O)O | 25.4% | – |
| N#CC[C@H](C1CCCC1)n1cc(-c2ncnc3[nH]ccc23)cn1 | -10.8% | – |
| O=C(Nc1cccnc1)N1CCC(Cc2cccc(Oc3ccc(C(F)(F)F)cn3)c2)CC1 | -46.8% | – |
| OC(CN1CCC(Cc2ccc(F)cc2)CC1)c1ccc(Cl)cc1 (stereo not given) | – | inactive |
| COc1cc(Oc2ccnc3cc(OC)c(OC)cc23)ccc1NC(=O)NC(C)c1nccs1 (stereo not given) | 0% | – |
| NCCCC(N)(C(=O)O)C(F)F (stereo not given) | – | inactive |
| Cn1cc(-c2ccc3nnc(C(F)(F)c4ccc5ncccc5c4)n3n2)cn1 | – | 14.9 µM (active) |
| NC(N)=NC(=O)c1nc(Cl)c(N)nc1N | – | inactive |
| NC(=O)c1ccc(I)c([N+](=O)[O-])c1 | 12.2% | – |
| O=C(O)CCc1ccc(NCc2cccc(Oc3ccccc3)c2)cc1 | – | inactive |
| CCC(C)n1ncn(-c2ccc(N3CCN(c4ccc(OC[C@H]5CO[C@](Cn6cncn6)(c6ccc(Cl)cc6Cl)O5)cc4)CC3)cc2)c1=O (stereo not given in full) | – | inactive |
| CCc1cncnc1N1CCN(Cc2nc3ccc(C(F)(F)F)cc3[nH]2)CC1 | 26.4% | – |
| Clc1ccc(Nc2nnc(Cc3ccncc3)c3ccccc23)cc1 | 13.1% | – |

| Structure (SMILES) | activity change, negative = inhibition | Potency |
| --- | --- | --- |
| CNC[C@H](O)c1cccc(O)c1 | -22% | – |
| CCN(c1ccccc1)c1cc(NC)[n+](C)c(C)n1 | 107% | – |
| CCn1c(-c2nonc2N)nc2cnc(Oc3cccc(NC(=O)c4ccc(OCCN5CCOCC5)cc4)c3)cc21 | -11.8% | – |
| COc1ccc(C2=N[C@H](c3ccc(Cl)cc3)[C@H](c3ccc(Cl)cc3)N2C(=O)N2CCNC(=O)C2)c(OC(C)C)c1 | 64.4% | – |
| CCCCCCCc1ccc(CCc2cccc(O)c2C(=O)O)cc1 | 0% | – |
| COc1ccc(COc2cc3oc(=O)c4cc(C(C)O)ccc4c3cc2OC)cc1 (stereo not given) | -9.79% | – |
| CCCC(CCC)C(=O)O | – | inactive |
| Cc1c(C)c2c(c(C)c1O)CCC(C)(COc1ccc(CC3SC(=O)NC3=O)cc1)O2 (stereo not given) | – | inactive |
| CCC(C)N(C)C(=O)c1cc2ccccc2c(-c2ccccc2Cl)n1 (stereo not given) | – | inactive |
| O=C1CCc2cc(OCCCCc3nnnn3C3CCCCC3)ccc2N1 | – | inactive |
| CC(C=CC1=C(C)CCCC1(C)C)=CC=CC(C)=CC(=O)O | 169% | – |
| Cc1cc([C@@H](C)Nc2ccccc2C(=O)O)c2nc(N3CCOCC3)cc(=O)n2c1 | 234% [at 76.3 µM] | – |
| CCC(=O)N[C@H]1CC[C@H](C(=O)N(C)c2ccc(-c3nc4ccccc4o3)cc2)C1 | 109% | – |
| Nc1nc2[nH]cc(CCc3ccc(C(=O)N[C@@H](CCC(=O)O)C(=O)O)cc3)c2c(=O)[nH]1 | -43.7% | – |
| COc1ccc(-c2c(-c3ccc(O)cc3O)n[nH]c2C)cc1 | -15.4% [at 76.3 µM] | – |
| Clc1cccc(Cl)c1NC1=NCCN1 | – | inactive |
| COc1ccccc1-c1cccc(-c2c(O)c3cc(C#N)c(Cl)cc3[nH]c2=O)c1 | -40.5% [at 76.3 µM] | – |
| Cc1ccccc1C(C(=O)NC1CCCC1)N(C(=O)Cn1cnc2ccccc21)c1cccc(F)c1 (stereo not given) | 65.1% | – |
| CCc1cc(Nc2nccc(-c3c(-c4ccc(OC)c(C(=O)Nc5c(F)cccc5F)c4)nc4ccccn34)n2)c(OC)cc1N1CCC(N2CCN(S(C)(=O)=O)CC2)CC1 | – | 0.006 µM (active) |
| O=C1CCC(N2C(=O)c3ccccc3C2=O)C(=O)N1 (stereo not given) | -29.7% [at 76.3 µM] | – |
